About 37,000 (12%) of roughly 300,000 compounds were called active. Shown is part of a subset that was picked to be rich in actives. Unmarked numbers belong to inactive results. Cut-off read from the data, not from the text of the source: active = max response mostly above about 13% (no sharp cut-off); inactive = mostly below about 14%.
Assay: Cycloheximide Counterscreen for Small Molecule Inhibitors of Shiga Toxin; note: read at 38.3 µM for the half of the compounds with a filed dose; 0% is about no effect
Conditions: cell reporter, cycloheximide protein synthesis inhibition counterscreen; stronger effect = higher value

| SMILES | max response |
| --- | --- |
| CCC1CCCCN1C(=S)Nc1ccc(S(=O)(=O)Nc2ncccn2)cc1 (stereo not given) | -2.13% |
| Cc1ccc(-c2nc3c(cnn3-c3ccccc3)c(=O)o2)cc1 | -3.4% |
| CCOC(=O)C1(Cc2ccc(Cl)cc2)CCN(C(=O)C2=NNC(=O)CC2)CC1 | 10.1% (active) |
| COCCn1c(=O)[nH]c(=O)c2cc(C(=O)c3cc(OC)ccc3O)cnc21 | -3.24% |
| Fc1ccc(CNCc2ccc(Br)cc2)cc1 | 2.17% |
| O=C(NCC1CCCO1)C1CCN(C2CCN(C(=O)C3CCCCC3)CC2)CC1 (stereo not given) | -2.3% |
| COc1cc(C(=O)NNC(=O)c2ccc(S(=O)(=O)N3CCCCC3)cc2)cc(OC)c1OC | -1.13% |
| COc1ccc(C2CC(c3ccccc3)=NN2C(=O)CSc2nccc(=O)[nH]2)cc1 (stereo not given) | 40% (active) |
| O=C(Cc1cccs1)NCc1cccc(C(F)(F)F)c1 | 36.1% (active) |
| COC(=O)[C@]1(S(=O)(=O)c2ccccc2)C[C@@H]2ON=C(c3ccc(OC)cc3)[C@@H]2C1 | 12.7% |
| COc1cc(/C=N\NC(=O)CNC(=O)c2cccc([N+](=O)[O-])c2)ccc1O | 2.84% |
| c1ccc(Cc2ccc(OCCn3ccnc3)cc2)cc1 | 12% |
| COc1ccc(NC(=S)N2CCCC(CO)C2)c(OC)c1 (stereo not given) | -1.58% |
| CN(CCc1ccccc1)c1ccc([N+](=O)[O-])cn1 | 0.432% |
| COc1ccccc1CN1CCN(Cc2cc(OC)c(OC)cc2OC)CC1 | 3.57% |
| O=C(Nc1nnc(-c2ccc(Cl)cc2)o1)c1ccccc1Br | 14.7% |
| COc1ccc2oc(=O)cc(CN3CCOCC3)c2c1 | -3.2% |
| COc1ccc(-c2nnc(SCc3cccnc3)o2)cc1 | 30.9% (active) |
| CSc1ccccc1NC(=O)c1ccc2c(c1)CCN2S(C)(=O)=O | 43.6% (active) |
| S=C(NCCc1ccccc1)NCc1ccccc1Cl | 2.05% |
| CC(=O)c1ccc(NC(=O)c2cc(-c3cccs3)on2)cc1 | 16.4% (active) |
| CCCOc1ccc(-c2c(C(=O)N/N=C/c3ccco3)nnn2-c2nonc2N)cc1 | -0.593% |
| Cc1c(NC(=S)NCc2ccc(F)cc2)cccc1[N+](=O)[O-] | -2.87% |
| COc1ccccc1C(=O)NCc1nnc(SC(C)C(=O)Nc2nccs2)n1C (stereo not given) | 2.76% |

| SMILES | max response |
| --- | --- |
| CN(C)CCCNC(=O)c1cc(C(=O)Cc2ccc(Cl)cc2)c[nH]1 | 0.733% |
| CCN=C1S/C(=C\c2cc(Br)ccc2OCC(=O)OCC)C(=O)N1CC | 2.07% |
| Cc1c(C)c(C)c2[nH]c(=S)[nH]c2c1C | 0.294% |
| OCC1(Cc2ccccc2)CCN(Cc2cc3ccccc3o2)CC1 | 1.07% |
| O=[N+]([O-])c1ccc(Oc2ccc(F)cc2Br)c2ccncc12 | -2.77% |
| Cc1ccc2c(c1)N(S(=O)(=O)c1cc(-c3cc(C)no3)ccc1C)CCO2 | 1.76% |
| CC(=O)NCCc1nc2cc(NC(=O)c3ccccc3)ccc2n1C | 20.2% |
| Cc1[nH]n(-c2cccc(Cl)c2)c(=O)c1-c1ccc(Cl)cc1 | 12.1% |
| CCOC(=O)N1CCN(C(=O)c2ccc3c(=O)n(CCc4ccc(OC)c(OC)c4)c(=O)[nH]c3c2)CC1 | 2.53% |
| CSc1ncc(Cl)c(C(=O)Nc2cc(C)ccc2C)n1 | 7.29% |
| COc1cccc(-c2nc(S(=O)(=O)c3ccccc3)c(N3CCOCC3)o2)c1 | -1.61% |
| CC(Oc1ccc(-c2ccccc2)c(F)c1)c1ccn(S(=O)(=O)c2cccc3ccccc23)n1 (stereo not given) | -1.64% |
| O=C(CSc1ccc(-c2ccccn2)nn1)Nc1ccccc1 | 20% (active) |
| COc1ccc(C(=O)COC(=O)c2nn(C)c(=O)c3ccccc23)c(OC)c1 | 4.36% |
| CCCCn1c(=O)c(C(C)=O)c(O)c2ccccc21 | 1.86% |
| O=C(COC(=O)Cn1cnc2ccccc21)Nc1cccc2c1C(=O)c1ccccc1C2=O | -4.76% |
| COC(=O)CN1C(=O)C(C)(C)Oc2ccc(C(=O)Nc3cccc(OC)c3)cc21 | -5.75% |
| COc1ccccc1Oc1ccc(N/C=C2/CCCC2=O)cc1 | 15.4% (active) |
| CCCCC(CC)C(=O)Nc1ccc(Cl)cn1 (stereo not given) | -1.66% |
| CCCc1cc(-c2n[nH]c(=S)n2CC)c2ccccc2n1 | -5.71% |
| CC(C)CCn1cnc2c1c(=O)n(CC(=O)NC(N)=O)c(=O)n2Cc1ccccc1 | -9.03% |
| COc1ccc(C2Nc3ccccc3C(=O)N2c2ccc(F)cc2)cc1Cn1nnc2ccccc21 (stereo not given) | 2.31% |
| COC(=O)CSc1nc(C)c2ccc(OC)cc2n1 | 42.7% (active) |
| Cc1ccc(NC(=O)CC2C(=O)N(Cc3ccccc3)C(=S)N2NC(=O)c2cccc(F)c2)c(C)c1 (stereo not given) | -8.81% |

| SMILES | max response |
| --- | --- |
| O=C(COC(=O)CNC(=O)c1ccco1)Nc1ccc(F)cc1 | -3.97% |
| O=C(NCCCCc1ccccc1)C1CC(c2ccc([N+](=O)[O-])cc2)=NO1 (stereo not given) | 1.79% |
| N#CCC(=O)N/N=C/c1ccc(SCC(=O)Nc2ccccc2)o1 | 2.34% |
| CCOC(=O)c1ccc(CS(=O)c2ccc(Cl)cc2)o1 (stereo not given) | 25.3% (active) |
| O=C(C1=C[C@H](c2ccc(C(F)(F)F)cc2)C[C@H](OCc2ccc(CO)cc2)O1)N1CCN(Cc2ccccc2)CC1 | -1.19% |
| O=C(Nc1ccccc1C(=O)Nc1ccncc1)c1ccc([N+](=O)[O-])cc1 | -2.91% |
| Cc1c(C(=O)N2CCCc3ccccc32)sc2nc(-c3ccccc3)cn12 | 7.76% (active) |
| O=C(CC1Nc2ccccc2NC1=O)Nc1ccccc1 (stereo not given) | 31% (active) |
| O=C(COc1ccc(Cl)cc1)NC(=S)Nc1ccccc1N1CCOCC1 | 1.2% |
| COc1ccc(NS(=O)(=O)c2ccc3oc(SCC(N)=O)nc3c2)cc1 | -2.16% |
| CC1(C(=O)O)CCC(C(=O)Nc2ccc(Cl)c(Cl)c2)C1(C)C (stereo not given) | -1.72% |
| Cc1c(C(=O)N2CC(C)OC(C)C2)sc2nc(-c3ccccc3)cn12 (stereo not given) | 26.8% (active) |
| CC1CCCCN1C(=O)CCS(=O)(=O)Cc1ccccc1 (stereo not given) | -0.307% |
| CCc1nccn1CCC(=O)N1CCCC(N2CCN(c3ccccc3F)CC2)C1 (stereo not given) | 15.2% |
| N#C/C(=C/c1ccc(Cl)cc1)NC(=O)c1ccccc1 | 17.9% |
| COc1ccc(-c2csc(NC(=O)c3ccc(N4C(=O)CCC4=O)cc3)n2)cc1OC | -1.22% |
| COc1ccc(Cc2n[nH]c(=S)n2NC(=O)Nc2ccc(C)cc2)cc1 | 37.1% (active) |
| CCN(CC)C(=O)N1CCN(C(=O)c2ccc(C)cn2)CC1 | 27.2% (active) |
| O=C1CCC([N+](=O)[O-])C(c2ccccc2Br)N1 (stereo not given) | -3.57% |
| CCn1nc(C(=O)OCC(=O)N2c3ccccc3CC2C)c2ccccc2c1=O (stereo not given) | -2.9% |
| COc1ccc(-n2c(O)c(C(C)=Nc3ccc4c(c3)CCC4)c(=O)[nH]c2=O)cc1 | -1.73% |
| CCN(CC)S(=O)(=O)c1cccc(C(=O)NCC(=O)OCC(=O)NCc2ccccc2)c1 | -1.61% |
| COc1ccc(/C=C/CN2CCCC(C(=O)c3cc(F)ccc3F)C2)cc1 (stereo not given) | 4.59% |
| COC(=O)C(NC(C)=O)(Nc1nc2c(s1)CCCC2)C(F)(F)F (stereo not given) | -2.42% |

| SMILES | max response |
| --- | --- |
| COc1ccc(CCNC(=O)c2cnc(Cl)c(Cl)c2)cc1 | 6.51% |
| CN1CC(c2ccccc2)C2(COc3ccccc3C2=O)C12C(=O)Nc1ccccc12 (stereo not given) | -3.96% |
| Cc1ccc(S(=O)(=O)NC(=O)Nc2nc(-c3ccc(F)c(F)c3)cs2)cc1 | 19.2% (active) |
| CN(C)CCCN=Cc1c(O)n(Cc2ccco2)c(=O)[nH]c1=O | 8% |
| CCOc1cc(/C=N/NC(=O)CN2CCCCC2)ccc1O | -1.36% |
| NC(=S)N/N=C/c1ccc([N+](=O)[O-])cc1 | 2.05% |
| O=C(CCS(=O)(=O)c1ccc2c(c1)NC(=O)CS2)NCc1ccccc1Cl | -3.16% |
| O=C(O)c1ccc(/C=C2/SC(=S)N(c3cccc(C(F)(F)F)c3)C2=O)cc1 | -7.16% |
| COCC1CCCN(Cc2nc(-c3ccc4c(c3)OCO4)no2)C1 (stereo not given) | 42.1% (active) |
| O=C(NCCCNC(=O)c1ccccc1Cl)c1cnccn1 | -1.06% |
| Cc1ccc(C2=Nc3c(ccc4ccccc34)C(c3ccncc3)=NN2)cc1 | 1.6% |
| CCCC[C@@H]1CN=C(N)N1CCc1cc(C(F)(F)F)cc(C(F)(F)F)c1 | -4.84% |
| COC(=O)C1(C)CC1(c1ccccc1)c1ccccc1 (stereo not given) | -2.76% |
| Cc1ccc(S(=O)(=O)N2CCN(C)CC2)cc1 | 1.47% |
| CSCCC(Nc1nc2ccccc2s1)C(=O)O (stereo not given) | -2.31% |
| COc1cccc(CNS(=O)(=O)c2cc3c(cc2C)n(C)c(=O)c(=O)n3C)c1 | -2.63% |
| CCCCCCCCC(=O)NCCOc1ccccc1 | -1.44% |
| COc1ccc(NS(=O)(=O)c2ccc(N3CCN(CCO)CC3)c([N+](=O)[O-])c2)cc1 | 1.31% |
| CCOC(=O)c1nc(Nc2ccc(C(=O)OC)cc2)c2ccccc2n1 | 9.36% |
| CC1(c2ccc3ccccc3c2)NC(=O)NC1=O (stereo not given) | 1.06% |
| O=c1c2ccccc2nnn1CSc1nc2sc3c(c2c(=O)n1CC1CCCO1)CCC3 (stereo not given) | -2.17% |
| COc1ccc(CN2CCC(c3nc4ccc(Cl)cc4[nH]3)CC2)cc1 | -5.26% |
| CC1Sc2ccc(S(=O)(=O)CCC(=O)NCc3ccccc3Cl)cc2NC1=O (stereo not given) | -2.98% |
